Screens: PubChem, The Scripps Research Institute Molecular Screening Center
PPARg SRC1 recr – PPARgamma agonists recruiting SRC-1 coactivator, primary screen, biochemical | 200,000 tested, 0.41% active | activation, % at 8 µM | PPARgamma-SRC-1 coactivator recruitment biochemical assay | AID 631, 2007 | Peroxisome proliferator-activated receptor gamma (Homo sapiens), P37231; in the data active means activation above about 19%
SRC2 TRFRET art – TR-FRET signal artefacts, primary screen, artefact control for PPARgamma SRC-2 agonist project, biochemical; TR-FRET artefact counter-screen; active compounds read high; TR-FRET ratio at 8 µM; 200,000 tested, 0.4% active; AID 1049, 2008
SRC1 TRFRET art – TR-FRET detection interference compounds, primary screen, artefact control for PPARgamma SRC-1 recruitment agonists, biochemical, TR-FRET emission ratio. TR-FRET detection artefact counter-screen; active compounds read high. 99,000 tested, 0.34% active. AID 1051, 2008. TR-FRET ratio at 8 µM; in the data active means TR-FRET ratio above about 2300
PPARg SRC-2 ag – agonists of PPARg-SRC-2 recruitment, primary screen, biochemical, HTS | Peroxisome proliferator-activated receptor gamma (Homo sapiens), P37231 | PPARgamma LBD-SRC-2 recruitment | activation, % at 8 µM | 200,000 tested, 0.34% active; in the data active means activation above about 22%
PPARg SRC3 recr – PPARgamma agonists recruiting SRC-3 coactivator, primary screen, biochemical | Peroxisome proliferator-activated receptor gamma (Homo sapiens), P37231 | biochemical PPARgamma/SRC-3 coactivator recruitment assay | activation, % at 8 µM | 200,000 tested, 0.26% active | AID 731, 2007; in the data active means activation above about 23%
SRC3 TRFRET art – TR-FRET detection interference compounds, artefact control for PPARgamma SRC-3 recruitment agonists, biochemical, TR-FRET ratio; AID 1048, 2008; TR-FRET ratio at 8 µM; 99,000 tested, 0.39% active; TR-FRET artefact counter-screen, PPARgamma/SRC-3 format; active compounds read high
PPARg SRC2 conf – agonists of PPARgamma SRC-2 coactivator recruitment, confirmation, biochemical, HTS | shares compounds with PPARg SRC3 recr | biochemical SRC-2 recruitment by PPARgamma | activation, % at 8 µM | 790 tested, 52% active; in the data active means activation above about 22%
PPARg SRC1 ag – PPARgamma agonists recruiting SRC-1 coactivator, confirmation, biochemical | shares compounds with PPARg SRC3 recr | PPARgamma–SRC-1 coactivator recruitment biochemical assay | activation, % at 8 µM | 790 tested, 43% active; in the data active means activation above about 20%
PPARg SRC3 conf – PPARgamma-driven SRC-3 coactivator recruitment agonists, confirmation, biochemical; shares compounds with PPARg SRC3 recr; biochemical PPARgamma-SRC-3 coactivator recruitment, agonist mode; activation, % at 8 µM; 790 tested, 29% active; AID 1301, 2008; in the data active means activation above about 24%
Numbers stand for hits; – = inactive; · = no result given. Most compounds without a hit are left out; they make up all but 0.84% or so of the library. Unless noted, no stated cut-off is given here; in the data, active means TR-FRET ratio above about 2000; inactive means the rest.

SMILES	PPARg SRC1 recr	SRC2 TRFRET art	SRC1 TRFRET art	PPARg SRC-2 ag	PPARg SRC3 recr	SRC3 TRFRET art	others
COc1ccc(/C=N/NC(=O)c2ccc(Br)cc2)c(OC)c1	–	–	–	–	–	–
C(=Nc1cccc2c(N=Cc3ccco3)cccc12)c1ccco1	25.5	–	–	22.5	–	–	PPARg SRC2 conf=–;PPARg SRC1 ag=–;PPARg SRC3 conf=–
COc1ccccc1NS(=O)(=O)c1cccc(NC(=O)c2sc3ccccc3c2Cl)c1	22	2161	2434	–	–	2458	PPARg SRC2 conf=–;PPARg SRC1 ag=–;PPARg SRC3 conf=–
NC(=O)CNc1n[nH]c(=S)[nH]c1=O	–	–	–	–	–	–
CCOC(=O)c1c(NC(=O)CSc2nnc(Cc3ccccc3)o2)sc(C(C)=O)c1C	–	2328	·	36	44	·	PPARg SRC2 conf=–;PPARg SRC1 ag=–;PPARg SRC3 conf=–
Cc1ccc(/C=N/Nc2ccc3ccccc3n2)o1	22.2	–	–	–	–	–	PPARg SRC2 conf=–;PPARg SRC1 ag=–;PPARg SRC3 conf=–
Cn1c(=O)cc(SCC(=O)NCCCN2CCN(c3ccccc3F)CC2)c2ccccc21	90.0	4083	·	92.2	124.5	·	PPARg SRC2 conf=51.5;PPARg SRC1 ag=33.8;PPARg SRC3 conf=35.7
CC(C)N(C(=O)CSc1nn2c(=O)c(C(C)(C)C)nnc2s1)c1ccccc1	–	–	·	–	–	·
O=c1c2cnn(-c3ccccc3)c2nc(-c2cccs2)n1-c1cccc(Cl)c1	–	–	–	–	–	2389
CCCCc1cc(=O)oc2cc(O)cc(O)c12	27.8	2054	2687	–	–	–	PPARg SRC2 conf=–;PPARg SRC1 ag=–;PPARg SRC3 conf=–
CCOC(=O)C1=C(C)Nc2ccccc2N=C1NC(=O)c1cccc(S(=O)(=O)N(C)C)c1	–	–	·	–	–	·
CCS(=O)(=O)N1N=C(c2cccc(NS(C)(=O)=O)c2)CC1c1ccc(C)cc1 (configuration not stated)	–	–	–	–	–	–
CCN(CC)CCN1C(=O)C(O)=C(C(=O)c2cc3ccccc3o2)C1c1cccnc1 (configuration not stated)	33	2274	·	40	52	·	PPARg SRC2 conf=–;PPARg SRC1 ag=–;PPARg SRC3 conf=–
CCn1c(=O)cc(SCC(=O)N2CCN(Cc3ccc4c(c3)OCO4)CC2)c2ccccc21	45.0	2608	·	55.4	41.5	·	PPARg SRC2 conf=26.6;PPARg SRC1 ag=–;PPARg SRC3 conf=–
CC1CCc2sc(C(=O)N=Nc3c(O)[nH]c4ccccc34)cc2C1 (configuration not stated)	–	–	–	–	–	–
O=C(Cc1ccc(F)cc1)Oc1ccc(C(=S)N2CCCC2)cc1	–	–	–	–	–	–
O=c1c2c(-c3cccs3)csc2[nH]c(=S)n1-c1ccccc1	64.7	2587	·	42.6	81.7	·	PPARg SRC2 conf=63.0;PPARg SRC1 ag=47.7;PPARg SRC3 conf=41.6
CCCCNC(=O)CSc1cc(=O)n(C)c2ccccc12	33.2	2320	·	40.8	43.0	·	PPARg SRC2 conf=31.3;PPARg SRC1 ag=19.6;PPARg SRC3 conf=–
N#Cc1cc2c(nc1SCc1ccccc1)CCCC2	–	–	–	–	–	–
Cc1cccc(C)c1N1CCN(c2ccc3nnc(C(F)(F)F)n3n2)CC1	–	–	·	–	–	·
CCN(CC)c1ccc(NC(=O)CSc2nnc(N)s2)cc1C	20	–	·	–	–	·	PPARg SRC2 conf=–;PPARg SRC1 ag=–;PPARg SRC3 conf=–
COc1ccc([N+](=O)[O-])cc1NC(=O)c1ccc(Br)s1	22.0	2056	2669	–	–	2129	PPARg SRC2 conf=–;PPARg SRC1 ag=–;PPARg SRC3 conf=–
CCSc1cnn(-c2ccccc2)c(=O)c1SCC	68.1	3615	·	96.3	122.7	·	PPARg SRC2 conf=64.9;PPARg SRC1 ag=41.1;PPARg SRC3 conf=47.1
O=C(C1=C(O)C(=O)N(CCCN2CCOCC2)C1c1ccccn1)c1cc2ccccc2o1 (configuration not stated)	21	–	·	25	35	·	PPARg SRC2 conf=–;PPARg SRC1 ag=–;PPARg SRC3 conf=–
COC(=O)c1ccccc1NC(=O)Cc1nc(-c2ccccc2)sc1-c1ccc(C)cc1	–	–	–	–	–	2243
SMILES	PPARg SRC1 recr	SRC2 TRFRET art	SRC1 TRFRET art	PPARg SRC-2 ag	PPARg SRC3 recr	SRC3 TRFRET art	others
O=c1c2cnn(-c3ccccc3)c2nc(-c2ccco2)n1-c1ccccc1	–	–	·	–	–	·
O=c1[nH]c(=O)n(-c2ccc(F)cc2)c2c1C(C(F)(F)F)(C(F)(F)F)N=C(c1ccc(F)cc1)N2	–	–	–	–	–	–
Cn1cc(CN(CCO)Cc2cccs2)c(-c2ccccc2F)n1	–	–	–	–	–	–
CCn1c(=O)cc(OCC(=O)N2CCCCCC2)c2ccccc21	–	–	·	–	–	·
CCc1nc2ccc(C(=O)Nc3cccc(C(C)=O)c3)cc2nc1CC	–	–	–	–	–	–
Cc1ccc(CSc2nc3ncccc3[nH]2)cc1	–	–	·	24.9	–	·	PPARg SRC2 conf=–;PPARg SRC1 ag=–;PPARg SRC3 conf=–
Cn1c(=O)cc(SCC(=O)NCc2cccnc2)c2ccccc21	28	–	·	22	38	·	PPARg SRC2 conf=24;PPARg SRC1 ag=–;PPARg SRC3 conf=–
Cn1cc([N+](=O)[O-])c(C(=O)N/N=C/c2ccc3c(c2)OCO3)n1	–	–	–	–	–	–
CCOC(=O)c1c(NC(=O)CSc2nnc(-c3ccccc3)o2)sc(C(C)=O)c1C	–	–	·	–	–	·
CCn1c(=O)cc(SCC(=O)N2CCN(c3ccccc3OC)CC2)c2ccccc21	72	2834	·	68	85	·	PPARg SRC2 conf=53;PPARg SRC1 ag=37;PPARg SRC3 conf=34
COc1cccc(C2C(C(=O)c3ccco3)=C(O)C(=O)N2CCN(C)C)c1OC (configuration not stated)	–	–	–	–	–	–
COC(=O)c1c(N2C(=O)CC(Sc3ccccc3C(=O)O)C2=O)sc2c1CCCC2 (configuration not stated)	–	–	–	–	–	–
Cc1sc(NC(=O)Cc2ccc3c(c2)OCO3)nc1-c1ccc2c(c1)CCN2C(=O)c1ccccc1F	–	–	–	–	–	–
C=CCNC(=S)NNC(=O)c1ccc(=O)n(Cc2ccc(Cl)cc2Cl)c1	–	–	–	–	31	–	PPARg SRC2 conf=–;PPARg SRC1 ag=–;PPARg SRC3 conf=–
COc1ccc(Nc2ccc3c(c2)=NC2(CCCCC2)[N+]=3[O-])cc1	23.6	2020	·	–	28.3	·	PPARg SRC2 conf=–;PPARg SRC1 ag=–;PPARg SRC3 conf=–
CCc1ccc(NC(=O)CCc2nc3ccccc3[nH]2)cc1	–	–	–	–	–	–
CCc1ccc(N2CSC3=C(C#N)C(c4cccs4)CC(=O)N3C2)cc1 (configuration not stated)	–	2462	–	35	–	–
O=c1[nH]c(S)nc2sc3c(c12)CCCC3	22.6	2002	2564	29.2	–	2183	PPARg SRC2 conf=–;PPARg SRC1 ag=–;PPARg SRC3 conf=–
c1cc2c(cnc3cscc32)s1	48.8	2391	3316	53.0	28.9	2526	PPARg SRC2 conf=62.3;PPARg SRC1 ag=50.6;PPARg SRC3 conf=41.9
CCCC(=O)Nc1ccc(C(=O)Nc2ccc([N+](=O)[O-])cc2OC)cc1	–	–	–	–	–	–
Cc1cc2nc(-c3ccc(SCc4ccccn4)nc3)[nH]c2cc1C	–	–	–	–	–	–
NC(=O)CC[C@H](NC(=O)OCc1ccccc1)C(=O)OCc1ccc(Cl)cc1	–	–	–	–	–	–
COC(=O)c1c(NC(=S)Nc2ccc(CC(=O)O)cc2)sc(C)c1C	22.4	–	–	–	–	–	PPARg SRC2 conf=50.3;PPARg SRC1 ag=36.2;PPARg SRC3 conf=31.1
CCOc1ccc(CCNC(=O)CSc2cc(=O)n(C)c3ccccc23)cc1OCC	25.7	2107	2625	25.6	–	–	PPARg SRC2 conf=31.0;PPARg SRC1 ag=–;PPARg SRC3 conf=–
